Read-out in test [1]: Transforming growth factor beta 1 (TGFb1), TGFB1 (gene 7040)
The test can be described thus: BSK_KF3CT_TGFb1: BioMAP Diversity Plus: KF3CT Assay for Transforming growth factor beta 1 (TGFb1) Biomarker Activity (AID 2283072). As to conditions: primary human keratinocytes with fibroblasts; actives raise or lower the signal. The method in brief: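 ELISA quantifies TGF-b1 at 24 h post-dose in a primary human skin co-culture of keratinocytes and fibroblasts, with gain or loss judged against DMSO. Parallel SRB total-protein staining flags overt cytotoxicity.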

Read-out in test [2]: C-C motif chemokine 2 (Homo sapiens) (UniProt P13500)
The experiment in a line: BSK_KF3CT_MCP1: BioMAP Diversity Plus: KF3CT Assay for Monocyte Chemoattractant Protein 1 (MCP1/CCL2) Biomarker Activity (AID 2283073). As to conditions: primary human keratinocytes with fibroblasts; actives raise or lower the signal. In a few lines:
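ELISA read-out of MCP-1, 24 h post-dose, in primary human skin keratinocytes co-cultured with fibroblasts. Parallel SRB staining monitors cytotoxicity; changes fitted both directions relative to DMSO.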

Read-out in test [3]: Matrix Metallopeptidase 9 (MMP9), MMP9 (gene 4318)
The test can be described thus: BSK_KF3CT_MMP9: BioMAP Diversity Plus: KF3CT Assay for Matrix Metallopeptidase 9 (MMP9) Biomarker Activity (AID 2283074).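 For AC50: MMP9 protein level quantified by ELISA in the co-culture.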 Particulars: primary human keratinocytes with fibroblasts; actives raise or lower the signal. In a few lines: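 ELISA read-out of MMP-9 at 24 h post-dosing in a co-culture of human skin keratinocytes and foreskin fibroblasts. Gain or loss of signal was fitted in both directions against DMSO.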

Read-out in test [4]: urokinase plasminogen activator (uPA), PLAU (gene 5328)
The experiment in a line: BSK_KF3CT_uPA: BioMAP Diversity Plus: KF3CT Assay for urokinase plasminogen activator (uPA) Biomarker Activity (AID 2283075). Particulars: primary human keratinocytes with fibroblasts; actives raise or lower the signal. The method in brief: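 Skin co-culture (keratinocytes + foreskin fibroblasts), human primary; 24 h post-dose; uPA by ELISA; gain/loss fit vs DMSO baseline.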

Read-out in test [5]: E-selectin (Homo sapiens) (UniProt P16581)
The experiment in a line: BSK_LPS_Eselectin: BioMAP Diversity Plus: LPS Assay for Eselectin Biomarker Activity (AID 2283077). Particulars: primary human HUVEC with PBMC; actives raise or lower the signal. In a few lines: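 E-selectin ELISA on LPS-stimulated endothelial cell/PBMC co-cultures, read 24 h post-treatment; gains and losses fitted against DMSO. Parallel SRB staining (0.1% SRB after 10% TCA fixation, 560 nm) flags overt cytotoxicity.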

Read-out in test [6]: Interleukin-8 (IL8), CXCL8 (gene 3576)
The test can be described thus: BSK_LPS_IL8: BioMAP Diversity Plus: LPS Assay for Interleukin-8 (IL8) Biomarker Activity (AID 2283078). As to conditions: primary human HUVEC with PBMC; actives raise or lower the signal. The method in brief:
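ELISA read-out of IL-8 after 24 h chemical treatment of LPS-activated endothelial/PBMC human primary co-cultures. Changes either up or down relative to DMSO; overt cytotoxicity checked by sulforhodamine B staining in parallel wells.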

A short description of test [7]: BSK_LPS_SRB: Viability Assessment in the BioMAP Diversity Plus: LPS Assay (AID 2283079).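 Note: total protein by sulforhodamine B absorbance as a cytotoxicity measure; measured one day after compound addition.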 Particulars: primary human HUVEC with PBMC. In a few lines:
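SRB viability endpoint: cells fixed with 10% TCA, stained with 0.1% SRB, read at 560 nm, 24 h post-dose. HUVEC/PBMC co-culture; signal change in either direction scored relative to DMSO.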

Read-out in test [8]: Interleukin-1 alpha (IL1a), IL1A (gene 3552)
The experiment in a line: BSK_LPS_IL1a: BioMAP Diversity Plus: LPS Assay for Interleukin-1 alpha (IL1a) Biomarker Activity (AID 2283080). As to conditions: primary human HUVEC with PBMC; actives raise or lower the signal. The method in brief: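 Readout is IL-1a level by ELISA, 24 h post-dose, fitted as gain or loss relative to DMSO. System: LPS-activated human primary co-culture of vascular endothelium and peripheral blood mononuclear cells, with parallel SRB total-protein cytotoxicity.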

Read-out in test [9]: Monocyte Chemoattractant Protein-1 (MCP1), CCL2 (gene 6347)
The experiment in a line: BSK_LPS_MCP1: BioMAP Diversity Plus: LPS Assay for Monocyte Chemoattractant Protein-1 (MCP1) Biomarker Activity (AID 2283081). As to conditions: primary human HUVEC with PBMC; actives raise or lower the signal. The method in brief: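 Secreted MCP-1 read by ELISA at 24 h post-dosing in an LPS-activated co-culture of endothelial cells with peripheral blood mononuclear cells. Fits run in both directions, DMSO as baseline; parallel SRB staining tracks overt cytotoxicity.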

The nature of test [10]: BSK_LPS_PGE2: BioMAP Diversity Plus: LPS Assay for Prostaglandin E2 (PGE2) Biomarker Activity (AID 2283082).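 For AC50: secreted prostaglandin E2 measured by ELISA in LPS-stimulated co-culture.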 Particulars: primary human HUVEC with PBMC; actives raise or lower the signal. The method in brief:
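PGE2 release measured by ELISA in an LPS-activated co-culture of human umbilical vein endothelial cells and peripheral blood mononuclear cells, read at 24 h post-dosing. DMSO served as baseline for bidirectional curve fitting.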

Read-out in test [11]: Macrophage colony-stimulating factor (MCSF), CSF1 (gene 1435)
The experiment in a line: BSK_LPS_MCSF: BioMAP Diversity Plus: LPS Assay for Macrophage colony-stimulating factor (MCSF) Biomarker Activity (AID 2283083). As to conditions: primary human HUVEC with PBMC; actives raise or lower the signal. In a few lines:
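Bidirectional fitting against DMSO was applied to M-CSF levels read by ELISA at 24 h post-dose. The system pairs human umbilical vein endothelium with peripheral blood mononuclear cells; parallel SRB staining tracked cytotoxicity.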

Read-out in test [12]: Tissue Factor, F3 (gene 2152)
The experiment in a line: BSK_LPS_TissueFactor: BioMAP Diversity Plus: LPS Assay for Tissue Factor Biomarker Activity (AID 2283084). As to conditions: primary human HUVEC with PBMC; actives raise or lower the signal. The method in brief: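 Compound was added to an endothelial cell/PBMC co-culture, and after 24 h tissue factor (CD142) was read by ELISA. Gain or loss of signal was fitted against a DMSO baseline, and parallel SRB staining (560 nm) tracked overt cytotoxicity.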

Read-out in test [13]: Tumor necrosis factor (Homo sapiens) (UniProt P01375)
The test can be described thus: BSK_LPS_TNFa: BioMAP Diversity Plus: LPS Assay for Tumour Necrosis Factor alpha (TNFa) Biomarker Activity (AID 2283085).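 For AC50: TNFa protein level quantified by ELISA in the co-culture.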 As to conditions: primary human HUVEC with PBMC; actives raise or lower the signal. The method in brief:
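TNFa was quantified by ELISA in LPS-activated co-cultures of human endothelial cells and PBMC, 24 h post-dosing. Both increases and decreases versus DMSO were fitted.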

Read-out in test [14]: Vascular cell adhesion molecule 1 (VCAM1), VCAM1 (gene 7412)
The test can be described thus: BSK_LPS_VCAM1: BioMAP Diversity Plus: LPS Assay for Vascular cell adhesion molecule 1 (VCAM1) Biomarker Activity (AID 2283086). As to conditions: primary human HUVEC with PBMC; actives raise or lower the signal. The method in brief:
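VCAM-1 quantified by ELISA in an LPS-activated co-culture of human endothelial cells and peripheral blood mononuclear cells, read 24 h post-treatment. Fitted in both directions versus DMSO; parallel SRB staining flags overt cytotoxicity.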

Read-out in another test: CD38, CD38 (gene 952)
The test can be described thus: BSK_SAg_CD38: BioMAP Diversity Plus: SAg Assay for CD38 Biomarker Activity (AID 2283087). Particulars: primary human HUVEC with PBMC; actives raise or lower the signal. The method in brief:
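CD38 quantified by ELISA (fluorescence) in a superantigen-activated endothelial cell–PBMC co-culture at 24 h post-dose. Activity fitted in both directions relative to DMSO; parallel SRB and Alamar Blue cytotoxicity read-outs.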

Read-out in test [15]: CD40, CD40 (gene 958)
The test can be described thus: BSK_SAg_CD40: BioMAP Diversity Plus: SAg Assay for CD40 Biomarker Activity (AID 2283088). Particulars: primary human HUVEC with PBMC; actives raise or lower the signal. The method in brief:
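CD40 is measured by fluorescence ELISA in an endothelial/PBMC primary human co-culture at 24 h post-dose. Fitting is bidirectional, DMSO baseline. Parallel SRB staining (560 nm) flags cytotoxicity.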

Read-out in another test: CD69, CD69 (gene 969)
The test can be described thus: BSK_SAg_CD69: BioMAP Diversity Plus: SAg Assay for CD69 Biomarker Activity (AID 2283089). Particulars: primary human HUVEC with PBMC; actives raise or lower the signal. The method in brief:
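HUVEC co-cultured with PBMC were dosed with chemical, and CD69 was measured by ELISA with fluorescence read-out 24 h later. Bidirectional curve fitting used DMSO as negative control and activity baseline.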

Read-out in test [16]: Monocyte Chemoattractant Protein-1 (MCP1), CCL2 (gene 6347)
The test can be described thus: BSK_SAg_MCP1: BioMAP Diversity Plus: SAg Assay for Monocyte Chemoattractant Protein-1 (MCP1) Biomarker Activity (AID 2283090). As to conditions: primary human HUVEC with PBMC; actives raise or lower the signal. The method in brief:
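Values derive from bidirectional fitting of ELISA-measured MCP1 against DMSO controls. Readings were taken 24 h after dosing human vascular endothelial cells co-cultured with peripheral blood mononuclear cells under superantigen stimulation.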

Read-out in test [17]: CD40, CD40 (gene 958)
The experiment in a line: BSK_LPS_CD40: BioMAP Diversity Plus: LPS Assay for CD40 Biomarker Activity (AID 2283076). As to conditions: primary human HUVEC with PBMC; actives raise or lower the signal. The method in brief:
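In the LPS system of human endothelial cells with peripheral blood mononuclear cells, CD40 levels were read by ELISA 24 h post-treatment. Signal changes in either direction were fitted against the DMSO baseline, with parallel SRB protein staining.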

Active and inactive are the calls of the source. Rule for the calls: active = hit-call score of the fitted dose curve at least 0.9, where 1 is the maximum; inactive = score below 0.9.

In general, AC50 refers to the concentration giving half of the maximal activity seen.

Chain of E-selectin (Homo sapiens) (P16581 whole entry, looked up): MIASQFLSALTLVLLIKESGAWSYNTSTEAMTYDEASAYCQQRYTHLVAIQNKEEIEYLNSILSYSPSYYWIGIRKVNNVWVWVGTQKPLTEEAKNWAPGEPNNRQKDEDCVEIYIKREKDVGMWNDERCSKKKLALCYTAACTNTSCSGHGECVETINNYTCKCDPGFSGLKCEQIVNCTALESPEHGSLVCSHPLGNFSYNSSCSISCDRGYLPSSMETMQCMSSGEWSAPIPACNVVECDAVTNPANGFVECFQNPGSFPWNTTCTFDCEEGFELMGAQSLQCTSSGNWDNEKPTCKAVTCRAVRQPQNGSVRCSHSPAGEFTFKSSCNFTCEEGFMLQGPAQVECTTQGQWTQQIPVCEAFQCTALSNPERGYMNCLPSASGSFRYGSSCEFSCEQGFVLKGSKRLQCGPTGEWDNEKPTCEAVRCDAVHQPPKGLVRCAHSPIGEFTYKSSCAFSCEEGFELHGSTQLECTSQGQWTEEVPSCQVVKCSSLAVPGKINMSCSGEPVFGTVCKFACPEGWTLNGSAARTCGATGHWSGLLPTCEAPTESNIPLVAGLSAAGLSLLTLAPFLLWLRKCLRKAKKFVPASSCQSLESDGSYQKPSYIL
Chain of Tumor necrosis factor (Homo sapiens) (P01375 whole entry, looked up): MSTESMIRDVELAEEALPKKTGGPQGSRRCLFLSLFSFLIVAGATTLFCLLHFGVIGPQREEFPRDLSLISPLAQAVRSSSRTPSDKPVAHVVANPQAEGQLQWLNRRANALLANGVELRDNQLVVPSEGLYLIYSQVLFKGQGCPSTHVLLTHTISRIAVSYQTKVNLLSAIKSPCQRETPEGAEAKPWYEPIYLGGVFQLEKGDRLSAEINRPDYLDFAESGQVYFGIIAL

On to `O=c1ccc(=O)[nH][nH]1`, for which the outcome in [1], in test [2], in [3], in [4], in test [5] and in test [6] was inactive. Besides, the outcome in test [7], in [8], in test [9], in test [10], in [11] and in [12] was inactive. Besides, the outcome in test [13] was “inactive”; in [14], “inactive”; with CD38, CD38 (gene 952) it was “inactive”; in the test with CD40, CD40 (gene 958) [15], “inactive”; with CD69, CD69 (gene 969), “inactive”; in [16] it was “inactive”.

Consider `CCC(=O)Nc1ccc(Cl)c(Cl)c1`, for which the outcome in test [1] was “inactive”; in test [2], “inactive”; in [3], “inactive”; in test [4], “inactive”; with CD40, CD40 (gene 958) [17], “inactive”; in test [5] it was “inactive”. The result in test [6], in test [7], in test [8], in test [9], in [11] and in test [12] was inactive. The outcome in test [13] is “inactive”; in [14], “inactive”; with CD38, CD38 (gene 952) it was “inactive”; with CD40, CD40 (gene 958) [15], “inactive”; in test [16], “inactive”. The half-maximal activity concentration (AC50) in test [10] is 8.77 µM (active).

For `CCOP(=O)(OCC)Oc1cc(C)nc(C(C)C)n1`, the outcome in [1], in test [5], in test [6], in test [7], in [8] and in [9] was inactive. In addition, the outcome in test [10] was “inactive”; in test [11] it was “inactive”; in [12], “inactive”; in test [13] it was “inactive”; in [14] it was “inactive”; with CD38, CD38 (gene 952), “inactive”. The outcome in the test with CD69, CD69 (gene 969) was “inactive”; in test [16], “inactive”. The AC50 was 31.5 µM (active) in test [2]; 30.3 µM (active) in test [3]; 29.3 µM (active) in [4]; 14.4 µM (active) with CD40, CD40 (gene 958) [17].

On to `CCc1cccc(CC)c1N(COC)C(=O)CCl`, for which the result in test [1], in test [2], in test [4], in test [6], in test [9] and in test [10] was inactive. Moreover, in [12], the result was inactive. The AC50 was 20 µM (active) in [3]; 13.8 µM (active) with CD40, CD40 (gene 958) [17]; 33.8 µM (active) in test [5]; 3.97 µM (active) in test [7]; 1.06 µM (active) in test [8]; 13.6 µM (active) in [11]. Besides, the half-maximal activity concentration (AC50) in test [13] is 1.31 µM (active); in test [14] it was 26.9 µM (active); with CD38, CD38 (gene 952), 28.6 µM (active); in [16], 29.4 µM (active).

Take `CCOP(=O)(SC(C)CC)N1CCSC1=O` (centres undefined): the result in test [1], in test [2], in test [3], in [4], in test [5] and in test [6] was inactive. For the same compound, the result in test [7], in [8], in [9], in test [10], in test [11] and in test [12] was inactive. Further, the outcome in test [13] was “inactive”; in test [14] it was “inactive”; with CD38, CD38 (gene 952), “inactive”; with CD40, CD40 (gene 958) [15], “inactive”; with CD69, CD69 (gene 969), “inactive”; in test [16], “inactive”.

The values are drawn from PubChem BioAssay (EPA / NIEHS).
